Results from the supplement of paper PMC12494721.
Where a name gives a salt, the structure may show the parent alone.

Key:
Conditions in all cases: incubation time: 27 h, anaerobic, 37 °C;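 for the amine columns active = adjusted P below 0.05 in both replicates with a change the same way and a mean fold change under 0.8 or over 1.25; inactive = the rest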
[1] = test system: Clostridium sporogenes DSM 1664; assay: growth (OD595) fold change vs plate DMSO controls (fold change (ratio)); higher = more growth
Outline: (§1)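 Each value is the mean of 2 biological replicates, and fold changes above 1.5 were set to NA. The underlying readings were taken at 595 nm from shaken anaerobic mGAM cultures in 96-well plates after 27 h at 37 °C. They were blank-subtracted, corrected for compound background using 20 µM compound solutions in water, and converted to OD with a calibration factor of 5. Growth is the fold change relative to the median of the plate DMSO controls.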

[2] = test system: Escherichia coli IAI1; assay: as above
Outline: as §1

[3] = test system: Klebsiella aerogenes DSM 30053; assay: as above
Outline: as §1

[4] = test system: Ruminococcus gnavus DSM 108212; assay: as above
Outline: as §1

[5] = test system: Klebsiella aerogenes DSM 30053; assay: fold change of Histamine concentration vs plate DMSO controls (fold change (ratio)); higher = more amine produced, active = hit call of the paper (significant change in both replicates, either direction)
Outline: (§2)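 Amines were quantified by LC–triple-quadrupole MS in dynamic MRM mode against external calibration curves, with drift correction within each batch. The samples were whole anaerobic mGAM cultures of four gut bacterial strains, grown for 27 h at 37 °C in 80 µL wells and extracted with cold acetonitrile/methanol with 0.1% formic acid, then centrifuged. Values are reported as fold change over DMSO controls on the same plate. The mean of 2 biological replicates is given.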

[6] = test system: Clostridium sporogenes DSM 1664; assay: fold change of Tryptamine concentration vs plate DMSO controls (fold change (ratio)); higher = more amine produced, active = hit call of the paper (significant change in both replicates, either direction)
Outline: as §2

[7] = test system: Ruminococcus gnavus DSM 108212; assay: as above
Outline: as §2

[8] = test system: Escherichia coli IAI1; assay: fold change of Putrescine concentration vs plate DMSO controls (fold change (ratio)); higher = more amine produced, active = hit call of the paper (significant change in both replicates, either direction)
Outline: as §2

[9] = test system: Klebsiella aerogenes DSM 30053; assay: as above
Outline: as §2

[10] = test system: Escherichia coli IAI1; assay: fold change of Cadaverine concentration vs plate DMSO controls (fold change (ratio)); higher = more amine produced, active = hit call of the paper (significant change in both replicates, either direction)
Outline: as §2

[11] = test system: Klebsiella aerogenes DSM 30053; assay: as above
Outline: as §2

[12] = test system: Ruminococcus gnavus DSM 108212; assay: fold change of 2-Phenylethylamine concentration vs plate DMSO controls (fold change (ratio)); higher = more amine produced, active = hit call of the paper (significant change in both replicates, either direction)
Outline: as §2

SMILES | growth [1] | growth [2] | growth [3] | growth [4] | fold change of Histamine concentration [5] | fold change of Tryptamine concentration [6] | fold change of Tryptamine concentration [7] | fold change of Putrescine concentration [8] | fold change of Putrescine concentration [9] | fold change of Cadaverine concentration [10] | fold change of Cadaverine concentration [11] | fold change of 2-Phenylethylamine concentration [12]
CC1(C)NC(=O)N(c2ccc([N+](=O)[O-])c(C(F)(F)F)c2)C1=O [Nilutamide] (20 µM) | 0.998 | 1.02 | 0.999 | 0.98 | 1.05 (inactive) | 0.955 (inactive) | 0.957 (inactive) | 1.1 (inactive) | 1.01 (inactive) | 0.987 (inactive) | 0.995 (inactive) | 0.981 (inactive)
CC1(C)[C@@H](OC(=O)CCC(=O)O)CC[C@]2(C)[C@H]3C(=O)C=C4[C@@H]5C[C@@](C)(C(=O)O)CC[C@]5(C)CC[C@@]4(C)[C@]3(C)CC[C@@H]12 [Carbenoxolone disodium salt] (20 µM) | 1.06 | 0.984 | 0.977 | 0.91 | 1.03 (inactive) | 0.925 (inactive) | 1.04 (inactive) | 1.04 (inactive) | 1.02 (inactive) | 0.999 (inactive) | 0.993 (inactive) | 1.07 (inactive)
CO[C@H]1/C=C/O[C@@]2(C)Oc3c(C)c(O)c4c(O)c(c(/C=N/N5CCN(C6CCCC6)CC5)c(O)c4c3C2=O)NC(=O)/C(C)=C\C=C\[C@H](C)[C@H](O)[C@@H](C)[C@@H](O)[C@@H](C)[C@H](OC(C)=O)[C@@H]1C [Rifapentine] (20 µM) | 0.0116 | 0.42 | 0.784 | 0.198 | 0.572 (active) | 0.0208 (active) | 0.145 (active) | 0.829 (inactive) | 0.583 (active) | 1.92 (active) | 1.06 (inactive) | 0.128 (active)
NCCNCCNCCNCCN [Tetraethylenepentamine pentahydrochloride] (20 µM) | 1 | 1.1 | 1.02 | 0.923 | 1 (inactive) | 1.03 (inactive) | 0.952 (inactive) | 1.07 (inactive) | 0.994 (inactive) | 0.955 (inactive) | 0.994 (inactive) | 0.967 (inactive)
NC[C@H]1CC[C@H](C(=O)O)CC1 [Tranexamic acid] (20 µM) | 1.06 | 1.02 | 1 | 1.14 | 0.965 (inactive) | 1.03 (inactive) | 0.85 (inactive) | 0.977 (inactive) | 1.01 (inactive) | 1.01 (inactive) | 1.01 (inactive) | 0.849 (inactive)
CC(=O)Nc1ccc(OCC(O)CNC(C)C)cc1 (centres undefined) [Practolol] (20 µM) | 0.924 | 1.01 | 1 | 1.17 | 1.03 (inactive) | 1.05 (inactive) | 1.04 (inactive) | 1.04 (inactive) | 0.993 (inactive) | 0.999 (inactive) | 1.01 (inactive) | 1.02 (inactive)
Nc1nc(CC(=O)Nc2ccc(CCNC[C@H](O)c3ccccc3)cc2)cs1 [Mirabegron] (20 µM) | 1.09 | 1.01 | 1.13 | 0.987 | 0.931 (inactive) | 1.02 (inactive) | 0.999 (inactive) | 0.977 (inactive) | 1.01 (inactive) | 1.06 (inactive) | 1.01 (inactive) | 1.05 (inactive)
Nc1nc2ccc(OC(F)(F)F)cc2s1 [Riluzole hydrochloride] (20 µM) | 0.972 | 0.95 | 1.06 | 0.998 | 1.08 (inactive) | 0.945 (inactive) | 0.96 (inactive) | 0.97 (inactive) | 0.988 (inactive) | 0.987 (inactive) | 0.983 (inactive) | 0.968 (inactive)
CCN1CCN(Cc2ccc(Nc3ncc(F)c(-c4cc(F)c5nc(C)n(C(C)C)c5c4)n3)nc2)CC1 [Abemaciclib] (20 µM) | 0.975 | 1 | 1.04 | 1.19 | 1.02 (inactive) | 1 (inactive) | 1 (inactive) | 0.983 (inactive) | 1.01 (inactive) | 1.03 (inactive) | 0.993 (inactive) | 1.02 (inactive)
CCOc1ccc2c(c1)C(C)=CC(C)(C)N2 [Ethoxyquin] (20 µM) | 0.801 | 1 | 1.01 | 1.22 | 1.07 (inactive) | 1.06 (inactive) | 0.854 (inactive) | 1 (inactive) | 1.01 (inactive) | 0.994 (inactive) | 0.986 (inactive) | 0.807 (inactive)
COC(=O)C1=C(C)NC(C)=C(C(=O)OC2CCCN(Cc3ccccc3)C2)C1c1cccc([N+](=O)[O-])c1 (centres undefined) [Benidipine hydrochloride] (20 µM) | 1.1 | 1.23 | 1.02 | 0.864 | 0.929 (inactive) | 0.912 (inactive) | 0.983 (inactive) | 1.24 (inactive) | 1.02 (inactive) | 0.989 (inactive) | 1.02 (inactive) | 0.986 (inactive)
Cc1ncc([N+](=O)[O-])n1CC(O)CCl (centres undefined) [Ornidazole] (20 µM) | 0.007 | 0.984 | 1.04 | 0.0518 | 0.885 (inactive) | 0.00845 (active) | 0.0747 (active) | 0.976 (inactive) | 0.986 (inactive) | 0.962 (inactive) | 1.02 (inactive) | 0.0499 (active)
Oc1cc(O)c2c(c1)O[C@H](c1ccc(O)c(O)c1)[C@@H](O)C2 [Cianidanol] (20 µM) | 1.04 | 0.998 | 0.998 | 1.06 | 1.03 (inactive) | 1.26 (active) | 0.867 (inactive) | 0.977 (inactive) | 0.95 (inactive) | 0.859 (inactive) | 0.993 (inactive) | 0.978 (inactive)
O=c1[nH]cc(F)c(=O)[nH]1 [5-fluorouracil] (20 µM) | 1.2 | 0.87 | 0.897 | 1.21 | 0.728 (inactive) | 0.767 (inactive) | 0.917 (inactive) | 0.626 (inactive) | 0.961 (inactive) | 0.945 (inactive) | 0.979 (inactive) | 0.918 (inactive)
O=C1Cc2cc(CCN3CCN(c4nsc5ccccc45)CC3)c(Cl)cc2N1 [Ziprasidone  hydrochloride monohydrate] (20 µM) | 1.09 | 1.06 | 1.03 | 1.23 | 1.23 (inactive) | 0.998 (inactive) | 0.712 (active) | 1.12 (inactive) | 1.1 (inactive) | 1.08 (inactive) | 1.06 (inactive) | 0.771 (active)
CCN1CCN(C(=O)N[C@@H](C(=O)N[C@@H]2C(=O)N3[C@@H]2SC(C)(C)[C@@H]3C(=O)O)c2ccccc2)C(=O)C1=O [Piperacillin sodium salt] (20 µM) | 0 | 0.563 | 1.07 | 0 | 0.706 (inactive) | 0.0439 (active) | 0.0274 (active) | 1.17 (inactive) | 1.06 (inactive) | 1.84 (active) | 1.03 (inactive) | 0.0313 (active)
CCCCc1cc2ccccc2c(OCCN(C)C)n1 [Dimethisoquin hydrochloride] (20 µM) | 0.969 | 1.01 | 1.1 | 0.962 | 0.872 (inactive) | 0.946 (inactive) | 0.91 (inactive) | 1.07 (inactive) | 0.983 (inactive) | 1.06 (inactive) | 0.994 (inactive) | 0.96 (inactive)
CC(=O)Oc1ccccc1C(=O)O [Acetylsalicylic acid] (20 µM) | 1.11 | 0.986 | 1.04 | 1.17 | 0.992 (inactive) | 1.03 (inactive) | 1.18 (inactive) | 0.992 (inactive) | 0.998 (inactive) | 0.93 (inactive) | 1.05 (inactive) | 1.18 (inactive)
COc1ccc(-c2ccc3cc(C(=O)O)ccc3c2)cc1C12CC3CC(CC(C3)C1)C2 [Adapalene] (20 µM) | 0.829 | 1 | 1.04 | 1.18 | 1.02 (inactive) | 0.96 (inactive) | 1.04 (inactive) | 1.02 (inactive) | 1 (inactive) | 1.02 (inactive) | 0.994 (inactive) | 1.06 (inactive)
CCCCOCCOCCOCc1cc2c(cc1CCC)OCO2 [Piperonyl butoxide] (20 µM) | 1.04 | 1.09 | 1.09 | 1.06 | 0.916 (inactive) | 1.04 (inactive) | 1.07 (inactive) | 0.998 (inactive) | 0.999 (inactive) | 0.972 (inactive) | 1.02 (inactive) | 1.17 (inactive)
OC(Cn1cncn1)(Cn1cncn1)c1ccc(F)cc1F [Fluconazole] (20 µM) | 0.908 | 0.984 | 1.01 | 1.04 | 0.956 (inactive) | 1.05 (inactive) | 1.01 (inactive) | 0.989 (inactive) | 1.01 (inactive) | 1.01 (inactive) | 1.02 (inactive) | 0.959 (inactive)
C=C1CC[C@H](O)C/C1=C/C=C1\CCC[C@]2(C)[C@@H]([C@H](C)CCCC(C)C)CC[C@@H]12 [Cholecalciferol] (20 µM) | 0.913 | 0.971 | 0.962 | 1.05 | 1.08 (inactive) | 0.975 (inactive) | 1.03 (inactive) | 0.96 (inactive) | 1.01 (inactive) | 0.984 (inactive) | 1.07 (inactive) | 1.13 (inactive)
